The entries come from a sample that favours hits as a whole.
Algae TAG accum: inducers of triacylglycerol accumulation in Chlamydomonas reinhardtii algae; Chlamydomonas reinhardtii TAG, Nile Red fluorescence, 72 h; calls only at 10 µM (by protocol); hit rate 0.84% among 44,000; AID 1159537; call rule not given here;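 further: hits raise Nile Red signal meaning more stored TAG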
The depositor's hits bear a star; i = inactive; + = active, no number.

SMILES	Algae TAG accum
Cc1cccc(CN(CC(=O)Nc2ccc(C(N)=O)cc2)S(=O)(=O)c2ccc(Cl)cc2)c1	i
Cc1ccc(CN2CCC(C(=O)N(CCO)Cc3ccccc3)CC2)cc1	i
CC(=O)N(C1=C(Nc2ccccc2)C(=O)c2ccccc2C1=O)c1ccccc1	+
Cc1cc(-n2nc(C)cc2C)nc(N)n1	i
CCOc1ccc(N2C(=O)CC(NCCc3ccccc3OC)C2=O)cc1 (stereo not drawn)	i
c1coc(CN2CCN(C3CCCCCC3)CC2)c1	+
Cc1cc(I)ccc1S(=O)(=O)NCCCN1CCOCC1	+
Cc1ccc(NS(=O)(=O)c2ccc(Cl)cc2)cc1Cl	i
O=C(O)c1ccc(NC(=O)c2ccccc2Cl)cc1	i
O=C(CNC(=O)C1CCCCC1)Nc1nncs1	i
COc1ccc(NC(=O)CSc2nnc3nc(C)cc(C)n23)cc1	i
COc1ccccc1CN1CCN(Cc2ccc3c(c2)OCO3)CC1	i
COc1ccc2[nH]c(C)c(CN3CCOCC3)c(=O)c2c1	i
CCN(CC)CC(=O)Nc1ccc(Br)cc1	+
COc1ccc(C2NC(=O)N(C)C(C)=C2C(=O)Nc2ccccc2C)cc1 (stereo not drawn)	i
COc1ccc(C(=O)Nc2ccc(S(=O)(=O)Nc3ncccn3)cc2)cc1[N+](=O)[O-]	i
Cc1nnc(N2C(=O)C(=O)C(=C(O)c3ccc(OC(C)C)cc3)C2c2ccccc2F)s1 (stereo not drawn)	i
COc1ccc(CN2CCN(Cc3cccc(OC)c3OC)CC2)cc1	i
Cc1cc(C)c(OCCCN2CCCC2)c(C)c1	i
CCN1CCN(C(=O)c2ccc(Cl)cc2[N+](=O)[O-])CC1	i
O=C(COc1ccc(Cl)cc1)Nc1ccc(Br)cc1	i
NC(=O)c1ccccc1NC(=O)C(Sc1ccccc1)c1ccccc1 (stereo not drawn)	i
Cc1cc(Br)ccc1OCCCCN1CCN(C)CC1	+
CCCc1nnc(NC(=O)C2CCC2)s1	i
O=C(NCC1CCCO1)c1cc(-c2ccc3c(c2)OCO3)nc2ccccc12 (stereo not drawn)	+
SMILES	Algae TAG accum
O=C(O)c1ccc(CN2CCN(c3ccc([N+](=O)[O-])cc3)CC2)cc1	i
C=CCc1cccc(C)c1OCCCN1CCCC1	i
O=C(CN1CCCCC1)Nc1ncc(Cc2ccc(Br)cc2)s1	+
Cc1cc(C)c(C)c(OCC(=O)NCCN2CCOCC2)c1	i
CCSc1nnc(NC(=O)CC(c2ccccc2)c2ccccc2)s1	i
Fc1ccccc1OCCN1CCOCC1	i
O=C(O)c1ccc(NC(=O)c2ccc(F)c(S(=O)(=O)Nc3ccc(C(=O)O)cc3)c2)cc1	i
CC1(C)CC(=O)C=C(Nc2ccc(F)c(F)c2)C1	i
OCC1CCCCN1Cc1ccc(Cl)cc1 (stereo not drawn)	i
CC(C)(C)c1ccc(OCC(=O)Nc2ccc(OCC(=O)O)cc2)cc1	i
O=C(Nc1ccc(S(=O)(=O)N2CCCCC2)cc1)c1cccc([N+](=O)[O-])c1	i
Cc1cc(Cl)cc(C)c1OCCn1ccnc1	+
Clc1ccccc1-c1nnc(-c2ccccc2Cl)o1	i
CN1CCC(N(C)Cc2cc(F)ccc2F)CC1	i
COc1ccc(OCCCOc2ccc([N+](=O)[O-])cc2)cc1	i
O=C1C=C(Cl)C2=CC(Cl)=C3C(=O)C=C(Cl)C4=CC(Cl)=C1C2C43 (stereo not drawn)	i
CCOc1ccccc1N1CCN(C(=O)C2CCN(CC3CCCCC3)CC2)CC1	i
O=C(NC1CCN(Cc2ccccc2)CC1)c1ccccc1Br	i
Cc1c(NC(=O)c2c(O)c3ccccc3n(C)c2=O)c(=O)n(-c2ccccc2)n1C	i
Clc1cc(Br)ccc1OCCCN1CCCC1	i
C/C=C(\C)CN1CCN(c2ccc(C)cc2)CC1	+
C/C=C(\C)CN(C)CCN(C)C	i
COc1ccc(Cl)cc1N(CC(=O)N1CCC(C(N)=O)CC1)S(=O)(=O)c1ccc(C)cc1	i
Cc1cccc(-c2cc(NC(=O)c3ccc([N+](=O)[O-])cc3)n[nH]2)c1	+
O=C(Nc1ccccc1C(=O)Nc1ccc([N+](=O)[O-])cc1)c1ccccc1	i
SMILES	Algae TAG accum
COc1ccccc1NC(=O)c1cc(S(=O)(=O)N2CCOCC2)ccc1Br	i
Cc1cc(Cl)ccc1NC(=O)C(Cl)Cl	i
O=C(c1ccc(C(=O)N2CCc3ccccc3C2)cc1)N1CCc2ccccc2C1	i
O=[N+]([O-])c1ccccc1CN1CCN(CC2CC3C=CC2C3)CC1 (stereo not drawn)	+
Cc1ccccc1C(=O)N=C1NC(=O)C(C)S1 (stereo not drawn)	i
CN1CCCN(Cc2ccco2)CC1	i
Cc1ccc(OCCCC(=O)Nc2ccccc2F)cc1	i

Assay outcomes as filed in PubChem BioAssay.
